{"source": "PubChem BioAssay AID1347155", "about": "(National Center for Advancing Translational Sciences (NCATS), 2019)", "note": "Results filed as inconclusive are left out. Active and inactive are the calls of the source. Calls come from the whole dose curve; as a rule, active = well fitted inhibition curve with a large enough effect; inconclusive = small, poorly fitted or top-dose-only effect; inactive = no such curve, though single readings can be large or run the other way.", "data": [{"test_system": "Zika virus NS2B-NS3 protease (linked)", "test": "Optimization screen NINDS Rhodamine qHTS for Zika virus inhibitors: Linked NS2B-NS3 protease assay", "conditions": "fluorogenic rhodamine substrate; series mostly up to 105 µM", "in_short": "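Linked NS2B-NS3 (GGGGSGGGG linker), 25 nM in 10 mM Tris-HCl pH 8.0, 0.01% Tween 20, preincubated 15 min with compound (up to 114 µM). Rhodamine110 substrate 1.5 µM; fluorescence change over 15 min (~15% conversion) fitted to 4-parameter Hill.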", "values": [{"molecule": "CCCCOc1ccc(C2C(=O)N(C3CCCCC3)CC(=O)N2C2CCCCC2)cc1", "note": "(stereo not drawn)", "Potency": "inactive"}, {"molecule": "CNC(=O)c1cc(Oc2ccc(NC(=O)Nc3ccc(Cl)c(C(F)(F)F)c3)cc2)ccn1", "Potency": "16 µM (active)"}, {"molecule": "Oc1cc2ccccc2c2ccccc12", "Potency": "63.9 µM (active)"}]}]}
